Calb FLC: C. albicans growth modulation with fluconazole | C. albicans CaCi-2 (fluconazole-resistant clinical isolate) + fluconazole, Alamar Blue growth, 48 h | growth inhibition, % (no concentration beside the values) | 300,000 tested, 0.57% active;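 active means growth inhibition above about 58% in most replicates, limit read from the data, passing the limit was not always enough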;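 further: all wells also contain fluconazole at 8 µg/ml as a sub-toxic cotreatment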
tim23-1 inh: inhibits growth of tim23-1 mutant yeast. S. cerevisiae tim23-1 growth, BacTiter-Glo luminescence, 24 h. 330,000 tested, 1.3% active. inhibition, % at 20 µM;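 active means growth inhibition of the mutant yeast at or above 50%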;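 further: temperature-sensitive mutant grown at 25 °C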
SKKanGAS inh: SKKanGAS growth inhibition | 300,000 tested, 1.3% active | inhibition, % at 7.5 µM | S. pyogenes SKKanGAS, kanamycin growth, BacTiter-Glo, 6 h;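 active means mean replicate score, as percent of positive control median, at least 50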;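 further: strain carries kanamycin resistance gene driven by streptokinase promoter and grows in 40 µg/ml kanamycin; loss of luminescence reflects streptokinase promoter inhibition or plain growth inhibition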
TIM10 inh: growth inhibitors of TIM10 yeast strain; S. cerevisiae TIM10 strain growth, BacTiter-Glo luminescence, 24 h; inhibition, % at 10 µM; 330,000 tested, 1.4% active;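 active means inhibition of 40% or more at the single tested concentration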;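 further: wild-type TIM10 isogenic control strain grown at permissive 25 °C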
tim10-1 inh: tim10-1 yeast growth inhibition; 330,000 tested, 2.2% active; AID 463190; S. cerevisiae tim10-1 ts strain growth, BacTiter-Glo, 24 h; inhibition, % at 20 µM;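 active means inhibition of at least 40%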;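 further: mutant grown at 25 °C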
PfHsp90 yeast 2: reduces growth (ATP signal) of yeast expressing P. falciparum Hsp90; 310,000 tested, 0.32% active; inhibition, % at 9.4 µM; S. cerevisiae expressing PfHsp90, BacTiter-Glo ATP, 48 h; yeast lacking PDR1 and PDR3 efflux regulators;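 active means every replicate shows inhibition above about 80%, whatever the replicate mean, limit read from the data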
Numbers stand for hits. Hits are enriched below; roughly 4.7% of the tested compounds scored in any of these assays.

`Cc1nn(CC(=O)N(C)C2(C#N)CCCCC2)c(C)c1[N+](=O)[O-]` gave tim23-1 inh inactive, TIM10 inh inactive, tim10-1 inh inactive and PfHsp90 yeast 2 inactive.
CCC(C)NC(=O)C1CCN(S(=O)(=O)c2ccc(-n3cnnn3)cc2)CC1 (stereo unspecified) was read as Calb FLC inactive, tim23-1 inh inactive, SKKanGAS inh inactive, TIM10 inh inactive, tim10-1 inh inactive and PfHsp90 yeast 2 inactive.
COC(=O)c1c(NC(=O)Cc2cccs2)sc2c1CCCC2 was read as Calb FLC inactive, tim23-1 inh inactive, SKKanGAS inh 69, TIM10 inh inactive and tim10-1 inh inactive.
N#Cc1c(N)nc(Sc2ccc(Cl)cc2)c(C#N)c1-c1ccccc1Cl was read as Calb FLC inactive, tim23-1 inh inactive, SKKanGAS inh 75, TIM10 inh inactive, tim10-1 inh inactive and PfHsp90 yeast 2 inactive.
For O=C(O)c1cc(-c2ccc(-c3c(-c4ccc5c(c4)OCO5)noc3-c3ccsc3)cc2)nc2ccccc12 the results were Calb FLC inactive, SKKanGAS inh 94 and PfHsp90 yeast 2 inactive.
`COc1ccc(C(=O)NCCCn2nc(C)cc2C)cc1S(=O)(=O)N1CCOCC1` gave tim23-1 inh inactive, TIM10 inh inactive, tim10-1 inh inactive and PfHsp90 yeast 2 inactive.
CC(C)(C)c1cc(-c2nc(N)nc(N)n2)c(O)c(C(C)(C)C)c1 was read as tim23-1 inh inactive, TIM10 inh inactive, tim10-1 inh inactive and PfHsp90 yeast 2 active.
`CN1CCN(C(=O)c2cc(Cl)ccc2NC(=O)c2ccc(Cl)cc2Cl)CC1` gave Calb FLC inactive, tim23-1 inh inactive, SKKanGAS inh inactive, TIM10 inh inactive, tim10-1 inh inactive and PfHsp90 yeast 2 inactive.
`O=C(COc1ccccc1)Nc1cccc(-c2nc3cc4ccccc4cc3[nH]2)c1` gave Calb FLC 109, tim23-1 inh inactive, SKKanGAS inh 67, TIM10 inh inactive and tim10-1 inh inactive.
CCOc1ccc2nc(NC(=O)COC)sc2c1 was read as Calb FLC inactive, tim23-1 inh inactive, SKKanGAS inh inactive, TIM10 inh inactive and tim10-1 inh inactive.
Screening O=S(=O)(c1ccc(Cl)s1)N1CCCc2cccc(O)c21 returned Calb FLC 68, tim23-1 inh inactive, SKKanGAS inh inactive, TIM10 inh inactive and tim10-1 inh inactive.
Nc1o[nH]c(=O)c1C1CCCCC1 was read as PfHsp90 yeast 2 inactive.
For Cc1c(N/N=C(\C#N)C(=O)c2ccccc2)c(=O)n(-c2ccccc2)n1C the results were Calb FLC inactive, SKKanGAS inh 65 and PfHsp90 yeast 2 inactive.
`Cc1ccc(CN2CCSc3ccc(C(=O)NC4CCCC4)cc32)cc1` gave Calb FLC inactive, tim23-1 inh inactive, SKKanGAS inh inactive, TIM10 inh inactive, tim10-1 inh inactive and PfHsp90 yeast 2 inactive.
For CCC(C)NC(=O)Nc1ccc(Br)cc1 (stereo unspecified) the results were Calb FLC inactive, tim23-1 inh inactive, SKKanGAS inh inactive, TIM10 inh inactive, tim10-1 inh inactive and PfHsp90 yeast 2 inactive.
CCC(C)c1ccc(O)c(NC(=S)NC(=O)c2cccnc2)c1 (stereo unspecified) was read as Calb FLC 82, tim23-1 inh inactive, SKKanGAS inh inactive, TIM10 inh inactive, tim10-1 inh inactive and PfHsp90 yeast 2 inactive.
`CCCNC(=O)CN(C)CC(=O)Nc1ccccc1C#N` gave Calb FLC inactive, tim23-1 inh inactive, SKKanGAS inh inactive, TIM10 inh inactive, tim10-1 inh inactive and PfHsp90 yeast 2 inactive.
For COc1cc(C(=O)NNC(=S)NC(=O)c2ccccc2C)cc(OC)c1OC the results were Calb FLC inactive, tim23-1 inh inactive, SKKanGAS inh 60, TIM10 inh inactive, tim10-1 inh inactive and PfHsp90 yeast 2 inactive.
Screening CC1(CCc2ccccc2)NC(=O)N(CC(=O)Nc2ccc3c(c2)OCCO3)C1=O (stereo unspecified) returned Calb FLC 110.0, tim23-1 inh inactive, SKKanGAS inh inactive, TIM10 inh inactive, tim10-1 inh inactive and PfHsp90 yeast 2 inactive.
`Fc1ccc2nc(Nc3nc4cc5c(cc4s3)OCO5)sc2c1` gave Calb FLC inactive, tim23-1 inh inactive, SKKanGAS inh 60, TIM10 inh inactive, tim10-1 inh inactive and PfHsp90 yeast 2 inactive.
Cc1ncc(CO)c(/C=N/NC(=S)Nc2cccc(Cl)c2)c1O was read as Calb FLC inactive, tim23-1 inh inactive, SKKanGAS inh inactive, TIM10 inh inactive, tim10-1 inh inactive and PfHsp90 yeast 2 inactive.
For Cc1ccc(C(C)n2cc(C(=O)NCc3ccncc3)nn2)cc1 (stereo unspecified) the results were Calb FLC inactive, tim23-1 inh inactive, SKKanGAS inh inactive, TIM10 inh inactive, tim10-1 inh inactive and PfHsp90 yeast 2 inactive.
`COc1ccc(NS(=O)(=O)N2CCOCC2)cc1` gave Calb FLC inactive, tim23-1 inh inactive, SKKanGAS inh inactive, TIM10 inh inactive, tim10-1 inh inactive and PfHsp90 yeast 2 inactive.
For CSc1cccc(-c2nnc(NC(=O)c3cccc(N4C(=O)CCC4=O)c3)o2)c1 the results were Calb FLC inactive, tim23-1 inh inactive, SKKanGAS inh 85.0, TIM10 inh inactive, tim10-1 inh inactive and PfHsp90 yeast 2 inactive.
CC(=O)OCCc1[nH]c2ccccc2c1C was read as Calb FLC inactive, tim23-1 inh inactive, SKKanGAS inh inactive, TIM10 inh inactive, tim10-1 inh inactive and PfHsp90 yeast 2 inactive.
Screening COc1ccc(NC(C)C(=O)Nc2cccc(S(=O)(=O)N3CCOCC3)c2)cc1OC (stereo unspecified) returned tim23-1 inh inactive, TIM10 inh inactive, tim10-1 inh inactive and PfHsp90 yeast 2 inactive.
For Cc1ccc(-c2ccc(/C=N\n3cnnc3)o2)c(Br)c1 the results were Calb FLC inactive, tim23-1 inh inactive, SKKanGAS inh inactive, TIM10 inh inactive, tim10-1 inh inactive and PfHsp90 yeast 2 inactive.
For COc1ccccc1C(=O)NNC(=S)NC(=O)c1cc(OC)c(OC)c(OC)c1 the results were Calb FLC 105, tim23-1 inh inactive, SKKanGAS inh 80, TIM10 inh inactive, tim10-1 inh inactive and PfHsp90 yeast 2 inactive.

Assay outcomes from PubChem.
